# Source: PubChem BioAssay (NCATS)
# A number with no mark means an inactive call. Results filed as inconclusive are left out. Entries that show only a call come without a potency. Active and inactive are the calls of the source. Calls follow the shape of the dose curve; as a rule, active = well fitted curve in the direction sought with a large enough effect; inconclusive = small, poorly fitted or top-dose-only effect, or another doubt; inactive = no such curve, though single readings can be large; an effect the other way counts as inactive or inconclusive.
# Legend:
# [1] = qHTS for Inhibitors of Plasmodium falciparum (DD2) proliferation (AID 504314);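 also: parasite DNA measured by SYBR Green fluorescence after red cell lysis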
# How it was run: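 SYBR Green growth assay: 72 h compound exposure of infected red cells (2.5% hematocrit, 0.3% parasitemia), then lysis and overnight dye staining, fluorescence 485/535 nm. Values scaled between DMSO and 0.29 uM artemisinin controls.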
# [2] = qHTS for Inhibitors of Plasmodium falciparum (7G8) proliferation (AID 504316); also: nearly all actives have a fitted effect of over 65% in size; also: potency is read from the fitted curve at half-maximal effect
# How it was run: (§1)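 Parasite growth measured as SYBR Green DNA fluorescence (ex 485, em 535 nm) after overnight lysis following 72 h culture at 37 °C, 0.3% parasitemia, 2.5% hematocrit. Values normalized against DMSO and 0.29 uM artemisinin controls, with plate-stack correction.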
# [3] = qHTS for Inhibitors of Plasmodium falciparum (HB3) proliferation (AID 504318); also: nearly all actives have a fitted effect of over 60% in size; also: potency is read from the fitted curve at half-maximal effect
# How it was run: as §1
# [4] = qHTS for Inhibitors of Plasmodium falciparum (CP250) proliferation (AID 504320)
# How it was run: as §1
# [5] = target: Cytochrome P450 3A4 (Homo sapiens) (UniProt P08684); test: qHTS Assay for Inhibitors and Substrates of Cytochrome P450 3A4 (AID 884); also: potency is read from the fitted curve at half-maximal effect; nearly all actives have a fitted effect of over 50% in size
# Sequence of Cytochrome P450 3A4 (Homo sapiens) (P08684 whole entry, looked up): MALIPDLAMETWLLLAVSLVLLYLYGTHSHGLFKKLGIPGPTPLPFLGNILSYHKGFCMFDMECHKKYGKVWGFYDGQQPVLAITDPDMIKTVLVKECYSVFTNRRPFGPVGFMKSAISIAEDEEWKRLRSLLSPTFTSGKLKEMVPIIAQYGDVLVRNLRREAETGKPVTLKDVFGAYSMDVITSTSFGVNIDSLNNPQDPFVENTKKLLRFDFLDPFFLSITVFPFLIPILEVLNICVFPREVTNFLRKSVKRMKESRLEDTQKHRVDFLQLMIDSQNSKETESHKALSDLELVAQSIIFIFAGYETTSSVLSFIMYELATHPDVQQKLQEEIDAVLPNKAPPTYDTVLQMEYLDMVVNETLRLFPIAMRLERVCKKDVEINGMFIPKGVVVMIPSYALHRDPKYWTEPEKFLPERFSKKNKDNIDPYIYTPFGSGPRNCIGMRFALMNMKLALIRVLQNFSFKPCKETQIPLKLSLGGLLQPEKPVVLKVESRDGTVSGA
# How it was run: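 Luminescent readout of luciferin produced by CYP3A4 (20 nM) dealkylation of Luciferin-PPXE, 25 uM (its KM). NADPH-driven reaction ran 60 min at RT after 10 min compound preincubation; data scaled to 57 uM ketoconazole as 100% inhibition.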
# [6] = target: Cytochrome P450 3A4 (Homo sapiens) (UniProt P08684); test: qHTS Assay for Activators of Cytochrome P450 3A4 (AID 885); also: nearly all actives have a fitted effect of over 65% in size
# How it was run: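 Luminescent readout of luciferin formed from 25 uM Luciferin-PPXE (KM level) by 20 nM CYP3A4 in 200 mM KPO4, with 60 min NADPH-driven reaction at room temperature after 10 min compound exposure. Ketoconazole (57 uM) defined 100% inhibition.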
# [7] = target: Cytochrome P450 2D6 (Homo sapiens) (UniProt P10635); test: qHTS Assay for Inhibitors and Substrates of Cytochrome P450 2D6 (AID 891);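 also: luciferin methyl ether substrate demethylated by CYP2D6 with NADPH regeneration; nearly all actives have a fitted effect of over 60% in size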
# Sequence of Cytochrome P450 2D6 (Homo sapiens) (P10635 whole entry, looked up): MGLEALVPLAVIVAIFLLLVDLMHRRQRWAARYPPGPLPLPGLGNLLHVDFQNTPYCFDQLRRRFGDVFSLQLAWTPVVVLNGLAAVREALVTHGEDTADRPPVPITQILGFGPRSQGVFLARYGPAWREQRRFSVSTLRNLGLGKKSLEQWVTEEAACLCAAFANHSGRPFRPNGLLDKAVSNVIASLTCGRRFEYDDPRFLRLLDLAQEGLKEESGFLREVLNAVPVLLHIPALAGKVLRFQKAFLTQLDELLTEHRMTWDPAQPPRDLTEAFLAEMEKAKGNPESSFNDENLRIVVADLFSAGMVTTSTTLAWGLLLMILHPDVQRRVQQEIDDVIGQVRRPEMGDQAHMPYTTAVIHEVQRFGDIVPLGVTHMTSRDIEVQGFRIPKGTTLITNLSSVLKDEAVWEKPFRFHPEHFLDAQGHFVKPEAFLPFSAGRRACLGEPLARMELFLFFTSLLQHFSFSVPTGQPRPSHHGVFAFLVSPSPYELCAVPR
# How it was run: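 Luminescent read-out of luciferin formed by 5 nM human CYP2D6 demethylating 30 uM Luciferin-ME EGE (Km level) over 60 min at room temperature after NADPH regeneration addition. Data normalized to full inhibition by 1.43 uM quinidine.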
smiles,measurement,setting,value
C=CCN1C=C2C(=O)C(C)(OC(=O)CC)C(=O)C=C2C=C1CCCC (configuration not stated),Potency,[1],inactive
same,Potency,[2],inactive
same,Potency,[3],inactive
CCCCC1=CC2=CC(=O)C(C)(OC(=O)CC)C(=O)C2=CN1Cc1ccc2c(c1)OCO2 (configuration not stated),Potency,[1],inactive
same,Potency,[2],inactive
same,Potency,[3],inactive
same,Potency,[4],inactive
COC(=O)CCC(=O)OC1(C)C(=O)C=C2C=C(C3CC3)N(C3CCCCC3)C=C2C1=O (configuration not stated),Potency,[1],inactive
same,Potency,[2],inactive
same,Potency,[3],inactive
same,Potency,[4],inactive
Cc1ccc(S(=O)(=O)N2CCc3nc(-c4ccccc4)c4c(c3C2)CO[C@@H](C)C4)cc1,Potency,[1],inactive
same,Potency,[2],inactive
COC(=O)CCCC1=CC2=C(c3ccccc3)C(=O)C(C)(OC(=O)C3CCCC3)C(=O)C2=CN1Cc1ccccc1 (configuration not stated),Potency,[1],inactive
same,Potency,[2],inactive
same,Potency,[3],inactive
same,Potency,[4],inactive
CC1(OC(=O)CCc2ccccc2)C(=O)C=C2C=C(c3ccc(C#N)cc3)N(Cc3ccco3)C=C2C1=O (configuration not stated),Potency,[1],inactive
same,Potency,[2],inactive
same,Potency,[4],inactive
COC(=O)CCCC1=CC2=C(c3ccccc3)C(=O)C(C)(OC(=O)C3CCCC3)C(=O)C2=CN1C1CCCC1 (configuration not stated),Potency,[1],inactive
same,Potency,[2],inactive
CCCCC1=CC2=C(c3ccco3)C(=O)C(C)(OC(=O)c3ccc(OC)cc3)C(=O)C2=CN1CCOC (configuration not stated),Potency,[1],inactive
same,Potency,[2],inactive
same,Potency,[3],inactive
COC(=O)C1=C(C(=O)OC)[C@@H]2N(Cc3ccccc3)c3ccccc3[C@@]23C[C@@H](C(=O)OC)N(S(=O)(=O)c2ccc([N+](=O)[O-])cc2)C3=N1,Potency,[1],inactive
same,Potency,[2],1.69 µM (active)
same,Potency,[3],1.9 µM (active)
COC(=O)C1=C(C(=O)OC)[C@@H]2N(C)c3ccc(OC)cc3[C@@]23C[C@@H](C(=O)OC)N(S(=O)(=O)c2ccc([N+](=O)[O-])cc2)C3=N1,Potency,[1],inactive
same,Potency,[2],1.51 µM (active)
same,Potency,[4],inactive
COC(=O)C1=C(C(=O)OC)[C@@H]2N(C)c3ccc(OC)cc3[C@@]23C[C@@H](C(=O)OC)N(S(=O)(=O)c2ccc(Br)cc2)C3=N1,Potency,[1],inactive
same,Potency,[2],1.51 µM (active)
COC(=O)C1=C(C)N(Cc2ccco2)C(=O)N[C@@H]1c1ccc(Br)cc1,Potency,[1],inactive
same,Potency,[2],inactive
same,Potency,[3],inactive
same,Potency,[4],inactive
CCCCCCC(=O)Cc1cc(OC)c(OC)cc1C=C(C(=O)OCC)C(=O)OCC,Potency,[5],3.16 µM (active)
same,"activity change, positive = activation",[6],-90.7% [at 11.4 µM]
same,Potency,[7],inactive
same,Potency,[1],inactive
same,Potency,[2],inactive
same,Potency,[3],inactive
same,Potency,[4],inactive
CCN(CC)CCCN1C=C2C(=O)C(C)(OC(=O)CCc3ccccc3)C(=O)C=C2C=C1c1ccc(C#N)cc1 (configuration not stated),Potency,[1],inactive
same,Potency,[2],inactive
same,Potency,[3],inactive
same,Potency,[4],inactive
CCCCS(=O)(=O)N1CCc2nc(COc3ccccc3)c3c(c2C1)CO[C@@H](C)C3,Potency,[1],inactive
same,Potency,[2],inactive
same,Potency,[4],inactive
CC1(OC(=O)C2CCCC2)C(=O)C=C2C=C(c3ccsc3)N(c3ccccc3)C=C2C1=O (configuration not stated),Potency,[1],inactive
same,Potency,[2],inactive
same,Potency,[3],inactive
same,Potency,[4],inactive
CCOC(=O)NN=C1C[C@@H](O)[C@@H](O)[C@@H]2[C@H]3C(=O)N(CC)C(=O)[C@@H]3CC[C@@H]12,Potency,[1],inactive
same,Potency,[2],inactive
same,Potency,[3],inactive
same,Potency,[4],inactive
CCCCC1=CC2=CC(=O)C(C)(OC(=O)CC)C(=O)C2=CN1c1ccc(OC)cc1 (configuration not stated),Potency,[1],inactive
same,Potency,[2],inactive
same,Potency,[3],inactive
same,Potency,[4],inactive
CC(C)(C)N1C(=O)[C@@H]2[C@H]3[C@H](O)[C@H](O)CC(=NOCc4ccccc4)[C@H]3CC[C@H]2C1=O,Potency,[1],inactive
same,Potency,[2],inactive
COC(=O)N1C(/C=C/C=C/c2ccc(OC)cc2)=Cc2ccccc2C1CC(C)=O (configuration not stated),Potency,[1],inactive
same,Potency,[2],1.51 µM (active)
same,Potency,[4],inactive
C=CCN1c2ccccc2[C@]23C[C@@H](C(=O)OC)N(S(=O)(=O)c4ccc(Br)cc4)C2=NC(C(=O)OC)=C(C(=O)OC)[C@H]13,Potency,[1],inactive
same,Potency,[2],inactive
COC(=O)N[C@@H](c1ccccc1)[C@]1(C(=O)OC)CCCC1=O,Potency,[1],inactive
same,Potency,[2],inactive
same,Potency,[3],inactive
same,Potency,[4],inactive
CCN1C(=O)N(C)[C@@H](c2ccccc2)C(C(C)=O)=C1C,Potency,[1],inactive
same,Potency,[2],inactive
same,Potency,[3],inactive
same,Potency,[4],inactive
COC(=O)N1C(C)=Cc2ccccc2C1C/C(C)=C/C(C)=O (configuration not stated),Potency,[1],inactive
same,Potency,[2],inactive
same,Potency,[3],inactive
CC1(OC(=O)C2CCCC2)C(=O)C=C2C=C(c3ccsc3)N(CCc3c[nH]c4ccccc34)C=C2C1=O (configuration not stated),Potency,[1],inactive
same,Potency,[2],inactive
same,Potency,[4],inactive
CCOC(=O)CCCNC(=O)N1CCc2nc(COc3ccccc3)c3c(c2C1)CO[C@@H](C)C3,Potency,[1],inactive
same,Potency,[2],1.51 µM (active)
same,Potency,[4],inactive
CC(C)CN1C=C2C(=O)C(C)(OC(=O)CCc3ccccc3)C(=O)C=C2C=C1c1ccc(C#N)cc1 (configuration not stated),Potency,[1],inactive
same,Potency,[2],inactive
same,Potency,[3],inactive
same,Potency,[4],inactive
CCCCC1=CC2=CC(=O)C(C)(OC(=O)CC)C(=O)C2=CN1c1ccncc1 (configuration not stated),Potency,[1],inactive
same,Potency,[2],inactive
same,Potency,[3],inactive
same,Potency,[4],inactive
COC(=O)[C@@H]1[C@@H](C)N(Cc2ccccc2)C(=O)N[C@H]1c1cccc(C(F)(F)F)c1,Potency,[1],inactive
same,Potency,[2],inactive
same,Potency,[3],inactive
same,Potency,[4],inactive
CC#CCN1c2ccccc2[C@]23C[C@@H](C(=O)OC)N(C(=O)c4cccs4)C2=NC(C(=O)OC)=C(C(=O)OC)[C@H]13,Potency,[1],inactive
same,Potency,[2],inactive
same,Potency,[4],inactive
